From PubChem BioAssay (NCATS)
Inconclusive results are not listed. Where a call stands in place of a potency, no number is given. Unmarked numbers belong to inactive results. The source made the active and inactive calls. Calls follow the shape of the dose curve; as a rule, active = well fitted cell-killing curve with a large enough effect; inconclusive = small, poorly fitted or top-dose-only effect, or effect the other way; inactive = flat fitted curve, though single readings scatter.

Legend:
Assay in all cases: Primary qHTS to identify gynecologic anti-cancer compounds using libraries of approved drugs and bioactive compounds (AID 1345084); also: nearly all actives have a fitted effect of over 55% in size
C33A = details: Gynecologic cancer cell panel viability, ATPlite luminescence, 48 h; series mostly up to 57.5 µM
Method in brief: (§1)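 48 h compound exposure at 37 C, 5% CO2; five-point qHTS. ATPlite luminescence readout of cell ATP.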

CAOV3 = details: Gynecologic cancer cell panel viability, ATPlite luminescence, 48 h; series mostly up to 57.5 µM
Method in brief: as §1

CASKI = details: Gynecologic cancer cell panel viability, ATPlite luminescence, 48 h; series mostly up to 57.5 µM
Method in brief: as §1

Es-2 = details: Gynecologic cancer cell panel viability, ATPlite luminescence, 48 h; series mostly up to 57.5 µM
Method in brief: as §1

HeLa = details: Gynecologic cancer cell panel viability, ATPlite luminescence, 48 h; series mostly up to 57.5 µM
Method in brief: as §1

Hek293T = details: Gynecologic cancer cell panel viability, ATPlite luminescence, 48 h, control line for the selectivity index; series mostly up to 57.5 µM
Method in brief: as §1

JEG-3 = details: Gynecologic cancer cell panel viability, ATPlite luminescence, 48 h; series mostly up to 57.5 µM
Method in brief: as §1

OV90 = details: Gynecologic cancer cell panel viability, ATPlite luminescence, 48 h; series mostly up to 57.5 µM
Method in brief: as §1

PA-1 = details: Gynecologic cancer cell panel viability, ATPlite luminescence, 48 h; series mostly up to 57.5 µM
Method in brief: as §1

SKOV3 = details: Gynecologic cancer cell panel viability, ATPlite luminescence, 48 h; series mostly up to 57.5 µM
Method in brief: as §1

Tov-21-G = details: Gynecologic cancer cell panel viability, ATPlite luminescence, 48 h; series mostly up to 57.5 µM
Method in brief: as §1

Tov112D = details: Gynecologic cancer cell panel viability, ATPlite luminescence, 48 h; series mostly up to 57.5 µM
Method in brief: as §1
Potency is read from the fitted curve at half-maximal effect.

For `COC1=CC(=O)C=C(C)C12Oc1c(Cl)c(OC)cc(OC)c1C2=O` (configuration not stated), the Potency (C33A) was “inactive”, the Potency (CAOV3) was “inactive” and the Potency (CASKI) was “inactive”. For the same compound, the Potency (Es-2) was “inactive”, the Potency (HeLa) was “inactive” and the Potency (Hek293T) was “inactive”. For the same compound, the Potency (JEG-3) was “inactive”, the Potency (OV90) was “inactive” and the Potency (PA-1) was “inactive”. For the same compound, the Potency (SKOV3) was “inactive”, the Potency (Tov-21-G) was “inactive” and the Potency (Tov112D) was “inactive”.
In the case of `CCC(CC)Nc1nc(C)c(-c2ccc(OC(F)(F)F)cc2OC)nc1OC`, the Potency (C33A) is reported as “inactive”, the Potency (CAOV3) is reported as “inactive” and the Potency (CASKI) is reported as “inactive”. For the same compound, the Potency (Es-2) was “inactive”, the Potency (HeLa) was “inactive” and the Potency (Hek293T) was “inactive”. For the same compound, the Potency (JEG-3) was “inactive”, the Potency (OV90) was “inactive” and the Potency (PA-1) was “inactive”. For the same compound, the Potency (SKOV3) was “inactive”, the Potency (Tov-21-G) was “inactive” and the Potency (Tov112D) was “inactive”.
In the case of `C[C@]12CC[C@@H]3c4ccc(O)c(O)c4CC[C@H]3[C@@H]1CCC2=O`, the Potency (C33A) is reported as “inactive”, the Potency (CAOV3) is reported as “inactive” and the Potency (CASKI) is reported as “inactive”. For the same compound, the Potency (Es-2) was “inactive”, the Potency (HeLa) was “inactive” and the Potency (Hek293T) was “inactive”. The Potency (JEG-3) was “inactive”, the Potency (OV90) was “inactive” and the Potency (PA-1) was “inactive”. For the same compound, the Potency (SKOV3) was “inactive”, the Potency (Tov-21-G) was “inactive” and the Potency (Tov112D) was “inactive”.
With `C=CCc1ccc(OC(C)Cc2ccc(OC)c(OC)c2)c(OC)c1` (configuration not stated) the Potency (C33A) was “inactive”, the Potency (CAOV3) was “inactive” and the Potency (CASKI) was “inactive”. For the same compound, the Potency (Es-2) was “inactive”, the Potency (HeLa) was “inactive” and the Potency (Hek293T) was “inactive”. The Potency (JEG-3) was “inactive”, the Potency (OV90) was “inactive” and the Potency (PA-1) was “inactive”. For the same compound, the Potency (SKOV3) was “inactive”, the Potency (Tov-21-G) was “inactive” and the Potency (Tov112D) was “inactive”.
With `CNCCN1CCC(c2cc(CN(C)C(=O)c3cccc(Oc4ccccc4)c3)ccn2)CC1` the Potency (C33A) was “inactive”, the Potency (CAOV3) was “inactive” and the Potency (CASKI) was “inactive”. The Potency (Es-2) was “inactive”, the Potency (HeLa) was “inactive” and the Potency (Hek293T) was “inactive”. For the same compound, the Potency (JEG-3) was “inactive”, the Potency (OV90) was “inactive” and the Potency (PA-1) was “inactive”. The Potency (SKOV3) was “inactive”, the Potency (Tov-21-G) was “inactive” and the Potency (Tov112D) was “inactive”.
With `CC(C)c1ccc(NC(=O)Cn2cnc3c2c(=O)n(C)c(=O)n3C)cc1` the Potency (C33A) was “inactive”, the Potency (CAOV3) was “inactive” and the Potency (CASKI) was “inactive”. For the same compound, the Potency (Es-2) was “inactive”, the Potency (HeLa) was “inactive” and the Potency (Hek293T) was “inactive”. The Potency (JEG-3) was “inactive”, the Potency (OV90) was “inactive” and the Potency (PA-1) was “inactive”. The Potency (SKOV3) was “inactive”, the Potency (Tov-21-G) was “inactive” and the Potency (Tov112D) was “inactive”.
In the case of `C#CCCCn1cc(-c2cccc3c2N[C@H](C)CC(=O)N3)cn1`, the Potency (C33A) is reported as “inactive”, the Potency (CAOV3) is reported as “inactive” and the Potency (CASKI) is reported as “inactive”. For the same compound, the Potency (Es-2) was “inactive”, the Potency (HeLa) was 0.891 µM (active) and the Potency (Hek293T) was “inactive”. For the same compound, the Potency (JEG-3) was “inactive”, the Potency (OV90) was “inactive” and the Potency (PA-1) was 7.08 µM (active). The Potency (SKOV3) was “inactive”, the Potency (Tov-21-G) was “inactive” and the Potency (Tov112D) was “inactive”.
In the case of `O=S(=O)(NCc1ccccn1)c1ccc(Br)c2ccccc12`, the Potency (C33A) is reported as “inactive”, the Potency (CAOV3) is reported as “inactive” and the Potency (CASKI) is reported as “inactive”. The Potency (Es-2) was “inactive”, the Potency (HeLa) was “inactive” and the Potency (Hek293T) was “inactive”. For the same compound, the Potency (JEG-3) was “inactive”, the Potency (OV90) was “inactive” and the Potency (PA-1) was “inactive”. For the same compound, the Potency (SKOV3) was “inactive”, the Potency (Tov-21-G) was “inactive” and the Potency (Tov112D) was “inactive”.
In the case of `Cc1cccc(N2CCN(C(=O)c3cc(S(=O)(=O)N(C)C)ccc3N3CCCC3)CC2)c1C`, the Potency (C33A) is reported as “inactive”, the Potency (CAOV3) is reported as “inactive” and the Potency (CASKI) is reported as “inactive”. The Potency (Es-2) was “inactive”, the Potency (HeLa) was “inactive” and the Potency (Hek293T) was “inactive”. The Potency (JEG-3) was “inactive”, the Potency (OV90) was “inactive” and the Potency (PA-1) was “inactive”. For the same compound, the Potency (SKOV3) was “inactive”, the Potency (Tov-21-G) was “inactive” and the Potency (Tov112D) was “inactive”.
`N[C@@H]1c2cccnc2[C@H](OC(=O)N2CCC(n3c(=O)[nH]c4ncccc43)CC2)CC[C@H]1c1cccc(F)c1F` was tested, and the Potency (C33A) was “inactive”, the Potency (CAOV3) was “inactive” and the Potency (CASKI) was “inactive”. The Potency (Es-2) was “inactive”, the Potency (HeLa) was “inactive” and the Potency (Hek293T) was “inactive”. For the same compound, the Potency (JEG-3) was “inactive”, the Potency (OV90) was “inactive” and the Potency (PA-1) was “inactive”. The Potency (SKOV3) was “inactive”, the Potency (Tov-21-G) was “inactive” and the Potency (Tov112D) was “inactive”.
For `C/C=C/C1=CC2=C(CO1)C(=O)C(C)(OC(=O)c1c(C)cc(O)cc1OC)C(O)C2` (configuration not stated), the Potency (C33A) was “inactive”, the Potency (CAOV3) was “inactive” and the Potency (CASKI) was “inactive”. The Potency (Es-2) was “inactive”, the Potency (HeLa) was “inactive” and the Potency (Hek293T) was “inactive”. For the same compound, the Potency (JEG-3) was “inactive”, the Potency (OV90) was “inactive” and the Potency (PA-1) was “inactive”. For the same compound, the Potency (SKOV3) was “inactive”, the Potency (Tov-21-G) was “inactive” and the Potency (Tov112D) was “inactive”.
In the case of `Cc1onc(-c2ccccc2)c1C(=O)N1CCN(c2ccc([N+](=O)[O-])cc2Cl)CC1`, the Potency (C33A) is reported as “inactive”, the Potency (CAOV3) is reported as “inactive” and the Potency (CASKI) is reported as “inactive”. The Potency (Es-2) was “inactive”, the Potency (HeLa) was “inactive” and the Potency (Hek293T) was “inactive”. The Potency (JEG-3) was “inactive”, the Potency (OV90) was “inactive” and the Potency (PA-1) was “inactive”. The Potency (SKOV3) was “inactive”, the Potency (Tov-21-G) was “inactive” and the Potency (Tov112D) was “inactive”.
In the case of `Cc1cc(-c2ncc(-c3cccnc3)cc2/C=C/c2ccccc2)cnc1-c1cccnc1`, the Potency (C33A) is reported as “inactive”, the Potency (CAOV3) is reported as “inactive” and the Potency (CASKI) is reported as “inactive”. The Potency (Es-2) was “inactive”, the Potency (HeLa) was “inactive” and the Potency (Hek293T) was “inactive”. For the same compound, the Potency (JEG-3) was “inactive”, the Potency (OV90) was “inactive” and the Potency (PA-1) was “inactive”. The Potency (SKOV3) was “inactive”, the Potency (Tov-21-G) was “inactive” and the Potency (Tov112D) was “inactive”.
`O=C(O)c1cc(N(Cc2ccc(C3CCCCC3)cc2)C(=O)c2ccc(Oc3ccccc3)cc2)ccc1O` was tested, and the Potency (C33A) was “inactive”, the Potency (CAOV3) was “inactive” and the Potency (CASKI) was “inactive”. The Potency (Es-2) was “inactive”, the Potency (HeLa) was “inactive” and the Potency (Hek293T) was “inactive”. The Potency (JEG-3) was “inactive”, the Potency (OV90) was “inactive” and the Potency (PA-1) was “inactive”. The Potency (SKOV3) was “inactive”, the Potency (Tov-21-G) was “inactive” and the Potency (Tov112D) was “inactive”.
`CC(=O)O[C@@H]1CC2C(C)(C)C(=O)C=C[C@]2(C)C2CC[C@@]3(C)[C@H](c4ccoc4)OC(=O)[C@H]4O[C@]43[C@@]21C` (some centres not stated) was tested, and the Potency (C33A) was “inactive”, the Potency (CAOV3) was “inactive” and the Potency (CASKI) was “inactive”. The Potency (Es-2) was “inactive”, the Potency (HeLa) was “inactive” and the Potency (Hek293T) was “inactive”. The Potency (JEG-3) was “inactive”, the Potency (OV90) was “inactive” and the Potency (PA-1) was “inactive”. For the same compound, the Potency (SKOV3) was “inactive”, the Potency (Tov-21-G) was “inactive” and the Potency (Tov112D) was “inactive”.
For `CCOC(=O)c1ccc(OCCC2CCN(c3ccc(C)nn3)CC2)cc1`, the Potency (C33A) was “inactive”, the Potency (CAOV3) was “inactive” and the Potency (CASKI) was “inactive”. For the same compound, the Potency (Es-2) was “inactive”, the Potency (HeLa) was “inactive” and the Potency (Hek293T) was “inactive”. For the same compound, the Potency (JEG-3) was “inactive”, the Potency (OV90) was “inactive” and the Potency (PA-1) was “inactive”. The Potency (SKOV3) was “inactive”, the Potency (Tov-21-G) was “inactive” and the Potency (Tov112D) was “inactive”.
